Data as given in PubChem BioAssay (Tox21).
Results filed as inconclusive are left out. Entries that show only a call come without a potency. A number with no mark means an inactive call. Active and inactive are the calls of the source. Calls follow the shape of the dose curve; as a rule, active = well fitted cell-killing curve with a large enough effect in the repeat runs; inconclusive = weak or mixed curves, or effect the other way; inactive = flat fitted curve, though single readings scatter.

Assays:
[1] = cAMP Responsive Elements (CRE) small molecule antagonists, cell-based qHTS assay: qHTS cell viability counter screen (AID 2060913); also: nearly all actives have a fitted effect of over 40% in size
Outline: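 CRE-bla HEK293T cells were seeded in assay medium with 10% dialyzed FBS, incubated 18 hrs at 37 C, then exposed to compounds plus 0.25 uM final NKH477 for 3 hrs. Viability was read by CellTiter-Glo luminescence after 30 min, in the same wells.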

[2] = cAMP Responsive Elements (CRE) small molecule agonists, cell-based qHTS assay: qHTS cell viability counter screen (AID 2060914);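 also: viability read after 3 h of compound exposure; nearly all actives have a fitted effect of over 50% in size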
Outline: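 CRE-bla HEK 293T cells, plated 18 h at 37 °C, were exposed to compounds for 3 h at 37 °C/5% CO2. Viability was then measured in the same wells by CellTiter-Glo luminescence after 30 min at room temperature.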
Potency is read from the fitted curve at half-maximal effect.

SMILES | Potency [1] | Potency [2] | viability change, negative = cytotoxic [1] | activity change, negative = cytotoxicity [2]
C#C[C@]1(O)CC[C@H]2[C@@H]3CCc4cc(OC5CCCC5)ccc4[C@H]3CC[C@@]21C | inactive | inactive |  | 
OB(O)O | inactive | inactive |  | 
CC(=O)[O][Al][O]C(C)=O | inactive | inactive |  | 
O=C(Cl)c1ccc(C(=O)Cl)cc1 | inactive | inactive |  | 
CC(C)CC(=O)C1C(=O)c2ccccc2C1=O | inactive | inactive |  | 
NC(N)=S | inactive | inactive |  | 
CCOC(=O)CCc1ccccc1 | inactive | inactive |  | 
S=C(NC1CCCCC1)NC1CCCCC1 | inactive | inactive |  | 
O=C(O)c1cn(-c2ccc(F)cc2)c2cc(N3CCNCC3)c(F)cc2c1=O | inactive | inactive |  | 
CC/C=C\C#N | inactive | inactive |  | 
CCOC(=O)/C=C(C)/C=C/C=C(C)/C=C/c1c(C)cc(OC)c(C)c1C | inactive | inactive |  | 
CCCCCOC(=O)c1ccc(O)cc1 | inactive | inactive |  | 
O=C1Nc2cc(Cl)ccc2Oc2ccccc21 | inactive | inactive |  | 
O=C(O)C(S)C(S)C(=O)O (configuration not stated) | inactive | inactive |  | 
CCCCCCCCC(=O)OCC | inactive | inactive |  | 
CCOC(=O)CCC(C)=O | inactive | inactive |  | 
CC(C)NCC(O)c1cc(O)cc(O)c1 (configuration not stated) | inactive | inactive |  | 
CC1(C)CC(O)CC(C)(C)N1 | inactive | inactive |  | 
O=C(O)c1ccccc1-n1cc(C(=O)O)c(=O)c2cc(Nc3c(F)cc(F)cc3Cl)c(Cl)cc21 | inactive | inactive |  | 
C=CCc1ccccc1OCC(O)CNC(C)C (configuration not stated) | inactive | inactive |  | 
Fc1ccc(C(c2ccc(F)cc2)N2CCNCC2)cc1 | inactive | inactive |  | 
NC(=O)Cn1c(=O)cc(CCN2CCN(c3nccc4sccc34)CC2)c2ccc(F)cc21 | inactive | inactive |  | 
CCCCCCCCCOC(=O)c1ccc(O)cc1 | 47.9 µM (active) | inactive |  | 
C[C@H]1NCc2cc(-c3ccc4c(=O)c(C(=O)O)cn(C5CC5)c4c3OC(F)F)ccc21 |  |  | 4.45% [at 18.9 µM] | -2.79% [at 18.9 µM]
CC(C)C[C@H](NC(=O)OCC1c2ccccc2-c2ccccc21)C(=O)O | inactive | inactive |  | 
O=C1CCCc2ccccc21 | inactive | inactive |  | 

SMILES | Potency [1] | Potency [2] | viability change, negative = cytotoxic [1] | activity change, negative = cytotoxicity [2]
CCN(CC)CC(=O)Nc1c(C)cccc1C(=O)OC | inactive | inactive |  | 
NC(=O)N(O)[C@@H]1C=C[C@H](Oc2cccc(Oc3ccc(F)cc3)c2)C1 | inactive | inactive |  | 
COC(=O)CCCCC(CCSS/C(CCO)=C(\C)N(C=O)Cc1cnc(C)nc1N)SC(C)=O (configuration not stated) | inactive | inactive |  | 
COc1ccc(C(=O)c2ccccc2)c(O)c1 | inactive | inactive |  | 
CC(C)c1ccccc1C(C)C | inactive | inactive |  | 
CN(C)CCCN(C)CCCN(C)C | inactive | inactive |  | 
CC(C(=O)O)c1ccc2c(c1)[nH]c1ccc(Cl)cc12 (configuration not stated) | inactive | inactive |  | 
COc1nccnc1NS(=O)(=O)c1ccc(N)cc1 | inactive | inactive |  | 
O=C(O)c1ccc(S(=O)(=O)O)cc1C(=O)O | inactive | inactive |  | 
CC(=O)N1CCN(c2ccc(OC[C@H]3CO[C@](Cn4ccnc4)(c4ccc(Cl)cc4Cl)O3)cc2)CC1 | 54.5 µM (active) | 68.6 µM (active) |  | 
Cc1nc([N+](=O)[O-])cn1-c1ccc([N+](=O)[O-])cc1 | inactive | inactive |  | 
C=C(C)[C@@H]1CC=C(C)CC1 | inactive | inactive |  | 
CC(=O)O[C@@H]1CC2C3CCc4cc(OC(=O)c5ccccc5)ccc4C3CCC2(C)[C@H]1OC(C)=O (some centres not stated) | inactive | inactive |  | 
CCCCCCCCCCCCc1ccc(O)cc1 | 61.1 µM (active) | 61.1 µM (active) |  | 
N[C@@H](Cc1cc(I)c(Oc2ccc(O)c(I)c2)c(I)c1)C(=O)O | inactive | inactive |  | 
O=S(=O)(Cl)c1c(Cl)cccc1Cl | inactive | inactive |  | 
O=C(O)c1ccc(OCCCOc2ccc(C(=O)O)cc2)cc1 | inactive | inactive |  | 
O=C(O)/C=C/c1ccc(O)c(O)c1 | inactive | inactive |  | 
O=C(O)[C@@H]1CSCN1 | inactive | inactive |  | 
CCCCCCCCCCCCCCO | inactive | inactive |  | 
OC[C@@H](O)C(O)[C@@H](O)CO (some centres not stated) | inactive | inactive |  | 
O=C1NC(=O)C(c2ccccc2)(c2ccccc2)N1 | inactive | inactive |  | 
c1cc(N(CC2CO2)CC2CO2)ccc1OCC1CO1 (configuration not stated) | inactive | inactive |  | 
O=c1c(O)c(-c2ccc(O)cc2)oc2cc(O)cc(O)c12 | inactive | inactive |  | 
CC(=O)OCC(=O)Nc1cc(C#N)cc(NC(=O)COC(C)=O)c1Cl | inactive | inactive |  | 
